Screening results as filed in PubChem BioAssay.
Only some compounds are listed: those with a hit (about 6.7% of all), similar ones and a draw of the others.
C diff growth: blocks growth of Clostridium difficile | actives 0.25% (n = 86,000) | growth activity, negative = inhibition, % at 16 µg/mL (by protocol) | Clostridium difficile clinical isolate growth, OD600, 24 h; stronger effect = lower value;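 active = mean growth activity at or below -80% and every replicate also at or below -80%; inconclusive = mean at or below -80% but some replicate above -80%; inactive = mean growth activity above -80%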
Pf Dd2 inh: inhibitors of Plasmodium falciparum Dd2 growth; P. falciparum Dd2 growth, SYBR Green, 72 h; stronger effect = lower value; actives 2.3% (n = 94,000); activity change, % at 10 µM; AID 1159554; in the data active = activity change below about -80%; inconclusive = no clear call, values can overlap the other calls
T cruzi growth-1: T. cruzi proliferation inhibition; T. cruzi beta-gal in NIH3T3, GalScreen luminescence, 90 h; actives 5.9% (n = 77,000); inhibition, % at 8.34 µM;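 active = mean inhibition above about 93%, with at least 55% of replicates each passing it, limit read from the data, passing the limit was not always enough; inconclusive = only one of those two conditions holds; inactive = neither condition holds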
T cruzi growth-2: blocks T. cruzi growth in NIH3T3 host cells | inhibition, % at 8.35 µM | actives 72% (n = 5,600) | T. cruzi beta-gal in NIH3T3, GalScreen luminescence, 90 h | shares compounds with T cruzi growth-1;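 active = mean replicate inhibition above about 95% and at least 55% of replicates individually reaching it, limit read from the data; inconclusive = only one of the two criteria is met; inactive = neither criterion is met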
T cruzi growth-3: blocks T. cruzi growth in NIH3T3 host cells | shares compounds with T cruzi growth-1 | T. cruzi beta-gal in NIH3T3, GalScreen luminescence, 90 h | inhibition, % at 2.09 µM | actives 21% (n = 5,600) | AID 651740;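 active = mean inhibition above about 95%, with at least 55% of replicates also reaching it, limit read from the data; inconclusive = meets just one of the two conditions; inactive = meets neither condition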
3T3 cytotox: NIH/3T3 (mouse) viability loss. actives 14% (n = 5,600). cytotoxicity (signal decrease), % at 8.35 µM. NIH/3T3 viability, CellTiter-Glo ATP luminescence, 90 h. shares compounds with T cruzi growth-1;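 active = mean signal decrease across replicates above about 35% based on untreated-well scatter, with enough replicates individually passing, limit read from the data; inconclusive = no rule stated though some were filed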
NIH3T3 tox 2: cytotoxicity in mouse NIH/3T3 fibroblasts; inhibition, % at 24.9 µM; actives 56% (n = 5,600); AID 651744; NIH/3T3 viability, CellTiter-Glo ATP luminescence, 90 h; shares compounds with T cruzi growth-1;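 active = mean loss of cell viability signal at or above a set limit, and enough replicates individually reaching it; inconclusive = meets only the mean limit or only the replicate share; inactive = meets neither condition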
Hits are given with their value; ! = not confirmed by another sample.

COCC(=O)N(C)C[C@H]1[C@H](c2ccccc2)[C@@H](CO)N1C(=O)Cc1ccncc1 was read as C diff growth inactive, Pf Dd2 inh inactive and T cruzi growth-1 inactive.
CCCNC(=O)N1CC2(CN(C(=O)Cc3cccnc3)C2)c2c([nH]c3cc(OC)ccc23)[C@H]1CO was read as C diff growth inactive and Pf Dd2 inh inactive.
`Cn1cnc(CCNC(=O)C[C@H]2CC[C@@H]3[C@H](COC[C@@H](O)CN3C(=O)Nc3ccc(C(F)(F)F)cc3)O2)c1` gave C diff growth inactive, Pf Dd2 inh inactive, T cruzi growth-1 113.6, T cruzi growth-2 100.5, T cruzi growth-3 inactive, 3T3 cytotox inactive and NIH3T3 tox 2 inactive.
For CC=Cc1ccc2n(c1=O)C[C@H]1[C@H](CO)[C@@H](C(=O)NCc3ccncn3)N(C(=O)NC3CCCC3)[C@@H]21 (mixture of isomers) the results were C diff growth inactive and T cruzi growth-1 inactive.
COc1ccc2c3c([nH]c2c1)[C@@H](CO)N(Cc1ccc(Cl)cc1)CC31CN(S(C)(=O)=O)C1 was read as C diff growth inactive and Pf Dd2 inh inactive.
For O=C(Nc1ccc(C(F)(F)F)cc1)N[C@@H]1CC[C@H](CC(=O)N2CCCCC2)O[C@@H]1CO the results were C diff growth inactive and Pf Dd2 inh inactive.
Screening CC(C)COC(=O)N(C)C[C@@H]1OCc2cnnn2CCCC(=O)N([C@H](C)CO)C[C@H]1C returned C diff growth inactive, Pf Dd2 inh inactive, T cruzi growth-1 101.4!, T cruzi growth-2 inactive, T cruzi growth-3 inactive, 3T3 cytotox inactive and NIH3T3 tox 2 inactive.
For O=C(C[C@H]1CC[C@H](NC(=O)NC2CCCC2)[C@@H](CO)O1)NCc1ccc(F)cc1 the results were Pf Dd2 inh inactive and T cruzi growth-1 inactive.
For C[C@@H]1CCCCO[C@@H](CN(C)Cc2ccncc2)[C@@H](C)CN([C@@H](C)CO)C(=O)c2cc(NC(=O)CCCN(C)C)ccc2O1 the results were C diff growth inactive and T cruzi growth-1 inactive.
`COc1ccc(S(=O)(=O)N2[C@@H]3CNC[C@H]2C3c2ccc(-c3cccc(C)c3)cc2)cc1` (stereo partly specified) gave C diff growth inactive and Pf Dd2 inh inactive.
Screening CCCC#Cc1ccc2c(c1)O[C@H](CN(C)C(=O)C1CCC1)[C@H](C)CN([C@H](C)CO)S2(=O)=O returned C diff growth inactive, Pf Dd2 inh inactive, T cruzi growth-1 inconclusive, T cruzi growth-2 inconclusive, T cruzi growth-3 inactive, 3T3 cytotox inactive and NIH3T3 tox 2 57.
C[C@@H]1CN([C@@H](C)CO)S(=O)(=O)c2ccc(-c3ccncc3)cc2O[C@@H]1CN(C)Cc1ccc(Oc2ccccc2)cc1 was read as C diff growth inactive, Pf Dd2 inh -83.6, T cruzi growth-1 inconclusive, T cruzi growth-2 98.7, T cruzi growth-3 107.8, 3T3 cytotox 73.7 and NIH3T3 tox 2 74.4.
CCCNC(=O)Nc1ccc2c(c1)C(=O)N(C)[C@@H]1CC[C@H](CC(=O)NC)O[C@@H]1CO2 was read as C diff growth inactive, Pf Dd2 inh inactive and T cruzi growth-1 inactive.
Cc1ccccc1S(=O)(=O)N1CCCCN2[C@H](CO)[C@@H](c3ccc(-c4cccc(F)c4)cc3)[C@H]2C1 was read as C diff growth inactive, Pf Dd2 inh inactive, T cruzi growth-1 106, T cruzi growth-2 104, T cruzi growth-3 inactive, 3T3 cytotox inactive and NIH3T3 tox 2 76.
`COc1ccccc1-c1ccc([C@H]2[C@H](CO)N3CCCCN(Cc4ccncc4)C[C@@H]23)cc1` gave C diff growth inactive, Pf Dd2 inh inactive and T cruzi growth-1 inactive.
`O=C(NC1CCCC1)N1CCCCN2[C@H](CO)[C@@H](c3ccc(/C=C/c4ccccc4)cc3)[C@@H]2C1` gave C diff growth inactive, Pf Dd2 inh inactive, T cruzi growth-1 107, T cruzi growth-2 100, T cruzi growth-3 101, 3T3 cytotox inactive and NIH3T3 tox 2 104.
C[C@@H]1CCCCO[C@H](CN(C)C(=O)NC2CCCCC2)[C@H](C)CN([C@@H](C)CO)C(=O)c2cc(NS(=O)(=O)c3ccc(F)cc3)ccc2O1 was read as C diff growth inactive, Pf Dd2 inh inactive and T cruzi growth-1 inactive.
O=C(Nc1ccccc1)N1CCCCN2[C@H](C1)[C@H](c1ccc(C3=CCCCC3)cc1)[C@@H]2CO was read as C diff growth inactive, Pf Dd2 inh inactive, T cruzi growth-1 110, T cruzi growth-2 109, T cruzi growth-3 inactive, 3T3 cytotox inactive and NIH3T3 tox 2 79.
For C[C@@H]1CN([C@H](C)CO)C(=O)c2cc(/C=C/c3ccccc3)cnc2O[C@H]1CN(C)Cc1ccncc1 the results were C diff growth inactive, Pf Dd2 inh inactive, T cruzi growth-1 113, T cruzi growth-2 105, T cruzi growth-3 inactive, 3T3 cytotox inactive and NIH3T3 tox 2 30.
Screening COc1ccc(CN(C)C[C@@H]2Oc3ccc(NS(=O)(=O)c4ccc(C)cc4)cc3CC(=O)N([C@H](C)CO)C[C@H]2C)cc1 returned C diff growth inactive, Pf Dd2 inh inactive, T cruzi growth-1 110, T cruzi growth-2 114, T cruzi growth-3 106, 3T3 cytotox inactive and NIH3T3 tox 2 inactive.
C[C@@H]1CN([C@H](C)CO)C(=O)c2cccc(NC(=O)Nc3ccc(C(F)(F)F)cc3)c2O[C@@H]1CN(C)Cc1ccc(C(F)(F)F)cc1 was read as C diff growth inactive, Pf Dd2 inh inactive and T cruzi growth-1 inactive.
O=C(Cc1ccccn1)N[C@@H]1CC[C@@H](CCn2cc(-c3ccccc3)nn2)O[C@@H]1CO was read as Pf Dd2 inh inactive and T cruzi growth-1 inactive.
For Cc1ccc(S(=O)(=O)N2CC[C@H]3[C@@H](CO)N(C)c4ccc(C#Cc5cccnc5)cc4[C@H]32)cc1 the results were C diff growth inactive, Pf Dd2 inh inactive and T cruzi growth-1 inactive.
C=C1CC(/C=C/c2cc(OC)c(OC)c(OC)c2)OC1=O (stereo unspecified) was read as C diff growth inactive.
For CNC[C@@H]1Oc2c(NC(=O)NC(C)C)cccc2C(=O)N([C@@H](C)CO)C[C@H]1C the results were C diff growth inactive and Pf Dd2 inh inactive.
